Experimental data: the supplement of paper PMC10849652
The full data set covers some 7,900 targets. This sample favours those with a hit. About 0.6% of all pairs of compound and target were hits.

Key:
Assay in all cases: log2 fold change, soluble protein after heating vs DMSO (PISA); higher = thermal stabilisation; K562 cells, 10 uM, 30 min; active = over 0.2 and 3.5 SD of the protein, either way, in both replicates (recomputed)
IRAK-1-4 Inhibitor I = compound: C1COCCN1CCN2C3=CC=CC=C3N=C2NC(=O)C4=CC(=CC=C4)[N+](=O)[O-] [IRAK-1-4 Inhibitor I]
Procedure, shortened: (§1)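 Values are thermal stability changes relative to control samples and are taken from duplicates. They are stated as log2 fold changes. Before quantification by TMTpro 16plex LC-MS/MS with equalised channel sums, K562 cells at 2×10^6 cells/mL were treated with 10 μM compound for 30 min, heated in aliquots for 3 min across 48°C-58°C, pooled, extracted in PBS with 0.5% NP-40 at 4°C, and centrifuged at 21,000xg for 90 min to give the soluble supernatant.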

ibrutinib = compound: C=CC(=O)N1CCC[C@@H](n2nc(-c3ccc(Oc4ccccc4)cc3)c3c(N)ncnc32)C1 [ibrutinib]
Procedure, shortened: as §1

[1] = compound: CC(=O)c1cnc2ccc(-c3cc(Cl)c(O)c(Cl)c3)nc2c1N[C@H]1CC[C@H](CN(C)C)CC1
Procedure, shortened: as §1

ralimetinib = compound: CC(C)(C)Cn1c(N)nc2ccc(-c3[nH]c(C(C)(C)C)nc3-c3ccc(F)cc3)nc21 [ralimetinib]
Procedure, shortened: as §1

[2] = compound: CC(C)(O)CC(=O)NCCn1ccc2ncnc(Nc3ccc(Oc4cccc(C(F)(F)F)c4)c(Cl)c3)c21
Procedure, shortened: as §1

[3] = compound: CC(C)C1=C2N=C(C=C(N2N=C1)NCC3=CC=CC=C3)NCCCCCCN
Procedure, shortened: as §1

[4] = compound: CC(C)C[C@@H](C=O)NC(=O)[C@H](CC(C)C)NC(=O)[C@H](CC(C)C)NC(=O)OCc1ccccc1
Procedure, shortened: as §1

pinometostat = compound: CC(C)N(C[C@H]1O[C@@H](n2cnc3c(N)ncnc32)[C@H](O)[C@@H]1O)[C@H]1C[C@@H](CCc2nc3cc(C(C)(C)C)ccc3[nH]2)C1 [pinometostat]
Procedure, shortened: as §1

[5] = compound: CC1=C(C(CC(=O)N1)C2=CC=C(C=C2)C(F)(F)F)C(=O)NC3=C(C=C4C(=C3)C=NN4)F
Procedure, shortened: as §1

[6] = compound: CC1=C(C2=C(C=C1)C(=O)C3=CC=CC=C3N2CCCN)C
Procedure, shortened: as §1

Measured: log2 fold change

PTPMT1 (UniProt Q8WUK0)
inactive: IRAK-1-4 Inhibitor I 0.018 | ibrutinib -0.05 | [1] -0.131 | ralimetinib -0.144 | [2] -0.083 | [4] 0.052 | pinometostat 0.013 | [5] 0.043 | [6] -0.057
active: [3] -0.579

PIR (UniProt O00625)
inactive: IRAK-1-4 Inhibitor I -0.016 | ibrutinib 0.019 | [1] 0.016 | ralimetinib -0.056 | [2] 0.073 | [3] 0.011 | [4] -0.042 | pinometostat -0.01 | [5] 0.015 | [6] 0.037

POLR2E (UniProt P19388)
inactive: IRAK-1-4 Inhibitor I -0.106 | ibrutinib -0.012 | [1] 0.218 | ralimetinib -0.041 | [2] -0.061 | [3] 0.081 | [4] 0.065 | pinometostat 0.108 | [5] -0.055 | [6] -0.014

PSMB9 (UniProt P28065)
inactive: IRAK-1-4 Inhibitor I 0.091 | ibrutinib 0.511 | [1] 0.031 | [2] -0.01 | [3] 0.205 | pinometostat 0.069

POMP (UniProt Q9Y244)
UniProt Q9Y244, sequence (Q9Y244 whole entry, looked up): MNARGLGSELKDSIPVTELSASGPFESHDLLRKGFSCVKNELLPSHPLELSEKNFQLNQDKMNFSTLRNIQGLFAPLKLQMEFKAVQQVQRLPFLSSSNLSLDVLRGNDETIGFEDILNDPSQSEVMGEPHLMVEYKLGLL
inactive: IRAK-1-4 Inhibitor I 0.029 | ibrutinib -0.002 | [1] -0.002 | ralimetinib -0.022 | [2] -0.033 | [3] 0.009 | [4] -0.002 | pinometostat -0.023 | [5] 0.076 | [6] -0.053

PNPLA4 (UniProt P41247)
UniProt P41247, sequence (P41247 whole entry, looked up): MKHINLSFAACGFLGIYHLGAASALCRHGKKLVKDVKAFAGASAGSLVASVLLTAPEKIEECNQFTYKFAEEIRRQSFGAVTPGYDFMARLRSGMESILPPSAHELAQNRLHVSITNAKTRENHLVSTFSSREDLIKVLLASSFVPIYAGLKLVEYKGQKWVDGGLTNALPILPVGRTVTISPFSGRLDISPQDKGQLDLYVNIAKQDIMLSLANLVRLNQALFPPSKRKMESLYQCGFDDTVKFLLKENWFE
inactive: IRAK-1-4 Inhibitor I -0.094 | ibrutinib 0.012 | [1] 0.005 | ralimetinib -0.022 | [3] 0.115 | [4] 0.209 | pinometostat 0.049 | [5] 0.054 | [6] -0.025

PDLIM7 (UniProt Q9NR12)
inactive: IRAK-1-4 Inhibitor I 0.017 | ibrutinib 0.005 | [1] -0.054 | ralimetinib 0.08 | [2] -0.035 | [3] 0.024 | [4] -0.045 | pinometostat -0.019 | [5] 0.004 | [6] 0.065

PRKAR2A (UniProt P13861)
inactive: IRAK-1-4 Inhibitor I 0.006 | ibrutinib 0.013 | ralimetinib 0.047 | [2] -0.036 | [3] -0.002 | [4] -0.023 | pinometostat 0.074 | [5] -0.06 | [6] 0.058
active: [1] -0.696

PRKD3 (UniProt O94806)
UniProt O94806, sequence (O94806 whole entry, looked up): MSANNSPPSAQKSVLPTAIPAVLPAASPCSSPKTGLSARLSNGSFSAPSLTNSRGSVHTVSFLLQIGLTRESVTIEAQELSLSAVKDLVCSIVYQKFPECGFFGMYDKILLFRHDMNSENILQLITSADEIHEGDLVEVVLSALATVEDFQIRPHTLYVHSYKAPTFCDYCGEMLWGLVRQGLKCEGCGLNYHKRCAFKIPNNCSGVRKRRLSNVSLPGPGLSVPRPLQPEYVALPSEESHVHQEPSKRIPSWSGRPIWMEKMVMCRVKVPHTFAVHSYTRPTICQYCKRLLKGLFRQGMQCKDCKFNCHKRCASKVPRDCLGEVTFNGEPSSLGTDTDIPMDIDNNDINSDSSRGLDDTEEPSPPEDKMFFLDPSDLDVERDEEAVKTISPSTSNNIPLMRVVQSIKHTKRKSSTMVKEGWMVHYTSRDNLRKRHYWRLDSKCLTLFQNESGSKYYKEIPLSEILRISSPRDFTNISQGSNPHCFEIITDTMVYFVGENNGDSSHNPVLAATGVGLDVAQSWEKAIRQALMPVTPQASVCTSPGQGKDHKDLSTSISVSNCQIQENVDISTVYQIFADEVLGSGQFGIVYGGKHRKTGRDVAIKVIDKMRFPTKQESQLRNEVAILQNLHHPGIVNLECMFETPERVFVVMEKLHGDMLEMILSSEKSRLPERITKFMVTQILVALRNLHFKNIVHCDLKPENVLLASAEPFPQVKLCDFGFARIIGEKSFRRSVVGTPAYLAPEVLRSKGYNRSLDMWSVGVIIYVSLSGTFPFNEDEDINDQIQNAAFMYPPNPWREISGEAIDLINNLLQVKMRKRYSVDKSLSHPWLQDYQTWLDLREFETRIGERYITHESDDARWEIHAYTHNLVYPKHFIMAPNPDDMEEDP
active: [1] -2.06
inactive: IRAK-1-4 Inhibitor I 0.189 | ibrutinib 0.059 | ralimetinib -0.089 | [3] -0.129 | [4] 0.06 | pinometostat 0.266

PPIL1 (UniProt Q9Y3C6)
UniProt Q9Y3C6, sequence (Q9Y3C6 whole entry, looked up): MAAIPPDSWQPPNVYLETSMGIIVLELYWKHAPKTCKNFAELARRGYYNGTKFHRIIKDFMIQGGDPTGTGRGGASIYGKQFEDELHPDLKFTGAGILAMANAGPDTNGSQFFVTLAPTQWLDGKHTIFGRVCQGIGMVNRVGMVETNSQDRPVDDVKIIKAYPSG
inactive: IRAK-1-4 Inhibitor I -0.046 | ibrutinib -0.011 | ralimetinib -0.02 | [2] -0.038 | [3] 0.08 | [4] 0.09 | pinometostat 0.082 | [5] 0.004 | [6] 0.172
active: [1] 0.225

PSD3 (UniProt Q9NYI0)
UniProt Q9NYI0, sequence (Q9NYI0 whole entry, looked up): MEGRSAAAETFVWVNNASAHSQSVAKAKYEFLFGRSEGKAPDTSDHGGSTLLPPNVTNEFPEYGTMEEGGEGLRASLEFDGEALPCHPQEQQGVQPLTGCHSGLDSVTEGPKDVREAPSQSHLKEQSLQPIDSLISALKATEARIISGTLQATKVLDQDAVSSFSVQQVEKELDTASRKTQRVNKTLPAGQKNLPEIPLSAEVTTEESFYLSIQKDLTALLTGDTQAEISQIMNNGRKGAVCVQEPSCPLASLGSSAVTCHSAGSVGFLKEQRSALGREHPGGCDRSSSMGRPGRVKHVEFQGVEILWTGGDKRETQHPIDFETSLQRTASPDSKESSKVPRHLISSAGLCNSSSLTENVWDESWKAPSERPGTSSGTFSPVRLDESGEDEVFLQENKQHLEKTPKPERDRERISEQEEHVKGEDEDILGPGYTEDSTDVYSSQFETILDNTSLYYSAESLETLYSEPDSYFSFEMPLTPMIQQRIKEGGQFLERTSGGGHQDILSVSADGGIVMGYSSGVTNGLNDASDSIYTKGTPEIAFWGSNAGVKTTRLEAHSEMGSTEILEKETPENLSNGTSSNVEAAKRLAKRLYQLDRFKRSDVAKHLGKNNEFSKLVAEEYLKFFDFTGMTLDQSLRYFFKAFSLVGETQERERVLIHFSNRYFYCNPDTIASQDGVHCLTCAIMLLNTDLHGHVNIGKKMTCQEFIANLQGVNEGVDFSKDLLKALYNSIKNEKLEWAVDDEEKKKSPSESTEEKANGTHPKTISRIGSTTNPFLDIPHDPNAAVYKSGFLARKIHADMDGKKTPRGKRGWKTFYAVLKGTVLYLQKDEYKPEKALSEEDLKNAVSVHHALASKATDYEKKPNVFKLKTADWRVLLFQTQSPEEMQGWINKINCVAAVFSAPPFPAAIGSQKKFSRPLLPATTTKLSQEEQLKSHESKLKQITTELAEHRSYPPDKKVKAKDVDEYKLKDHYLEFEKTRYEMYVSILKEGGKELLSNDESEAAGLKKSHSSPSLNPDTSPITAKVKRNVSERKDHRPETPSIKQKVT
inactive: IRAK-1-4 Inhibitor I 0.014 | [1] -0.024 | ralimetinib -0.026 | [4] -0.055 | pinometostat -0.037 | [5] -0.016

PCID2 (UniProt Q5JVF3)
inactive: IRAK-1-4 Inhibitor I -0.008 | ibrutinib -0.015 | ralimetinib 0.007 | [2] 0.063 | [4] -0.02 | pinometostat 0.037 | [5] 0.035 | [6] 0.06
active: [3] -0.428

PRKX (UniProt P51817)
inactive: ibrutinib -0.005 | [3] -0.274

PCNX1 (UniProt Q96RV3)
inactive: ibrutinib 0.008 | [2] 0.005 | [5] 0.015 | [6] 0.143

PDE4DIP (UniProt E9PS60)
inactive: IRAK-1-4 Inhibitor I -0.183 | [3] 0.171 | pinometostat 0.178

PTTG1IP (UniProt P53801)
inactive: IRAK-1-4 Inhibitor I -0.122 | ibrutinib 0.028 | [1] -0.004 | [2] -0.031 | [3] 0.029 | pinometostat 0.028 | [5] 0.084 | [6] -0.119

PPP2R5B (UniProt Q15173)
inactive: ibrutinib -0.083 | [1] 0.165 | [3] 0.092 | [5] 0.037

PKM isoform 2 (UniProt P14618)
active: [2] -0.561
inactive: IRAK-1-4 Inhibitor I -0.018 | [1] 0 | ralimetinib 0.054 | [4] 0.023 | pinometostat 0.08 | [5] -0.068 | [6] 0.034

PRKD2 (UniProt M0R346)
inactive: ibrutinib -0.096 | [2] -0.273

PSMD8 (UniProt K7ERW6)
inactive: IRAK-1-4 Inhibitor I 0.018 | pinometostat 0.001 | [6] 0.037

PPP1R12B isoform 6 (UniProt O60237)
UniProt O60237, sequence (O60237 whole entry, looked up): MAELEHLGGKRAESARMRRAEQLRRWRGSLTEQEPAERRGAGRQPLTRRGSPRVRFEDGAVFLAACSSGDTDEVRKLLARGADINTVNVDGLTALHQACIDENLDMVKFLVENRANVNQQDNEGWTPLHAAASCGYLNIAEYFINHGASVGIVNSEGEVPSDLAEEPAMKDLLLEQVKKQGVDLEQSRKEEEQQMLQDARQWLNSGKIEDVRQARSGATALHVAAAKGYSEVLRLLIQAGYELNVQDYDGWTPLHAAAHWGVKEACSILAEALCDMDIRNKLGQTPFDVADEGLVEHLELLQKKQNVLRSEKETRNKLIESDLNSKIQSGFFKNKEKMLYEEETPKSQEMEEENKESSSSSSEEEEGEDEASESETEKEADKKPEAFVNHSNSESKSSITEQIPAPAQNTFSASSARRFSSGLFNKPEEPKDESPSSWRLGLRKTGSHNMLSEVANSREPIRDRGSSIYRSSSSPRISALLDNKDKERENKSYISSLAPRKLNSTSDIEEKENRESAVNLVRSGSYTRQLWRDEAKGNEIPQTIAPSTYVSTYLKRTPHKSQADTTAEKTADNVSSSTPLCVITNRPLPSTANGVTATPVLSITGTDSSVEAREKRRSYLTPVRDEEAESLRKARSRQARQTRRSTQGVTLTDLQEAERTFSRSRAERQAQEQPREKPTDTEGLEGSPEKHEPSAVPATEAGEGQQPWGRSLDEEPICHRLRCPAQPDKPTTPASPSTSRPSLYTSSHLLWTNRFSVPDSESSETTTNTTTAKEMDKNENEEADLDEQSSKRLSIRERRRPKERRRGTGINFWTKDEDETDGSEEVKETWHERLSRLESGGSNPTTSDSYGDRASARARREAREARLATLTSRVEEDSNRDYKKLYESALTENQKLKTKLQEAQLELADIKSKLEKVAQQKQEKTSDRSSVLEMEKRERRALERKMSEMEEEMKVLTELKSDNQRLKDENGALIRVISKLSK
active: [5] -0.346
inactive: ibrutinib 0.075 | [3] -0.074

PPP1R12C (UniProt Q9BZL4)
UniProt Q9BZL4, sequence (Q9BZL4 whole entry, looked up): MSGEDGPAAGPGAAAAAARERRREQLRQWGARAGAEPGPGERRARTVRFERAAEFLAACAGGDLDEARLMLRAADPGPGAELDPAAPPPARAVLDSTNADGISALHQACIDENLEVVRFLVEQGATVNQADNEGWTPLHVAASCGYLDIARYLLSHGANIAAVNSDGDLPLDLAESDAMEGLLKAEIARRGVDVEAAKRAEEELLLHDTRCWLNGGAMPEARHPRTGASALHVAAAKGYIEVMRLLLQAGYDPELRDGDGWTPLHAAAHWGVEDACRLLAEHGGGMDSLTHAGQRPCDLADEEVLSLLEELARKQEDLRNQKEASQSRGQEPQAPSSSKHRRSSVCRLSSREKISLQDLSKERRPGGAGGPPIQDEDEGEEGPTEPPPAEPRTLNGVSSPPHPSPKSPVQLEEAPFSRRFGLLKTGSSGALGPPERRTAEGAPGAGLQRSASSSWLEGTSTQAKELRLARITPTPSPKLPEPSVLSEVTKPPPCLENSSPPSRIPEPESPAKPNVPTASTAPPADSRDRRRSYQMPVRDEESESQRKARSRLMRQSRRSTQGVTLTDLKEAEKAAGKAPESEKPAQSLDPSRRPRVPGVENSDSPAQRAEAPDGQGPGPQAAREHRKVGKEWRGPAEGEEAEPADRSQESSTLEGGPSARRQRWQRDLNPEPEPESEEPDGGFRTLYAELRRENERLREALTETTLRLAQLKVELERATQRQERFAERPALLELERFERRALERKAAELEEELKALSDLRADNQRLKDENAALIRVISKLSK
inactive: ibrutinib -0.024 | ralimetinib -0.028 | [2] 0.045 | [3] -0.126 | [4] -0.041 | [5] -0.291 | [6] -0.157

PMS2CL (UniProt Q68D20)
UniProt Q68D20, sequence (Q68D20 whole entry, looked up): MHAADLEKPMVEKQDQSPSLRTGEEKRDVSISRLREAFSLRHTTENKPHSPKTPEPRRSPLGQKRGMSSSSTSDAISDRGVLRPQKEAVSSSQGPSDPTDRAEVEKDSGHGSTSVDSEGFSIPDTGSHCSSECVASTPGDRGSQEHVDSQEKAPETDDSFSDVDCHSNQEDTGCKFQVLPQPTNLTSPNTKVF
inactive: ralimetinib -0.21 | [2] -0.042 | [4] -0.258 | [5] 0.231

PPP2R5C isoform 2 (UniProt Q13362)
inactive: IRAK-1-4 Inhibitor I -0.036 | ibrutinib -0.038 | ralimetinib 0.026 | [3] -0.146 | [4] -0.095 | pinometostat -0.017

PSMC3 (UniProt E9PLG2)
inactive: IRAK-1-4 Inhibitor I -0.064 | ibrutinib -0.051 | [2] 0.167 | pinometostat -0.1 | [6] -0.155

PKM (UniProt P14618)
inactive: IRAK-1-4 Inhibitor I 0.012 | [1] -0.011 | ralimetinib -0.018 | [2] -0.02 | [3] 0.079 | [4] -0.013 | pinometostat -0.033 | [5] 0.021 | [6] 0.036

PSMC1 (UniProt G3V4X1)
inactive: [3] -0.089 | [5] 0.029

PUF60 isoform 2 (UniProt Q9UHX1)
UniProt Q9UHX1, sequence (Q9UHX1 whole entry, looked up): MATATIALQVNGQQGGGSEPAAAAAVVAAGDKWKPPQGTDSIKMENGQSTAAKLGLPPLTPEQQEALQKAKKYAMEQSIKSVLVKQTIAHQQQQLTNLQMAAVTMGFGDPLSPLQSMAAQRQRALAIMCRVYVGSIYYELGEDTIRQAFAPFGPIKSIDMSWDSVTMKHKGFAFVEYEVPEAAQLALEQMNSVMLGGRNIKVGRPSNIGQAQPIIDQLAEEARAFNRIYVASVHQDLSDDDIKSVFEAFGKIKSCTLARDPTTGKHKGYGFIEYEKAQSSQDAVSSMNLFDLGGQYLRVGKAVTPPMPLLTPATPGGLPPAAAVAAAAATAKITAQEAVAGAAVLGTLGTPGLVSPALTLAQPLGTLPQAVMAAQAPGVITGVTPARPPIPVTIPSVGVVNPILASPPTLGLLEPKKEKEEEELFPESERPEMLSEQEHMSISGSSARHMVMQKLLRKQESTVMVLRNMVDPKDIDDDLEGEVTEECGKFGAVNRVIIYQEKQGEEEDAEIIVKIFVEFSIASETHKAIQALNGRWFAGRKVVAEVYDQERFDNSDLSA
inactive: ibrutinib 0.035 | [1] -0.329 | ralimetinib 0.25 | [4] -0.203 | [6] -0.052

PTPA (UniProt A6PVN8)
inactive: ibrutinib 0.063 | [1] -0.241 | ralimetinib -0.07 | [2] -0.052 | [3] 0.122 | [4] -0.002 | [5] 0.026 | [6] -0.104

POLR2M (UniProt Q6EEV4)
inactive: IRAK-1-4 Inhibitor I -0.014 | ibrutinib -0.075 | [1] -0.027 | [2] -0.091 | [3] 0.128 | pinometostat 0.005 | [5] 0.139 | [6] 0.209

PRR14L (UniProt Q5THK1)
inactive: [1] -0.104 | [5] 0.015 | [6] 0.008
